The text below walks through data of PubChem BioAssay (NCATS).

Records with an inconclusive call do not appear. Unmarked numbers belong to inactive results. The source made the active and inactive calls. The call rests on the fitted dose curve; in most records, active means well fitted inhibition curve with a large enough effect; inconclusive means small, poorly fitted or top-dose-only effect; inactive means flat fitted curve, though single readings scatter. Where a SMILES comes first, the peptide text is derived from it. [ ]: non-standard residue; d: D form. ξ: configuration not given here. ξPhe(βξ-Me) = CC(c1ccccc1)C(N)C(=O)O; GABA = NCCCC(=O)O

What all share (assay): Cytotoxic Profiling of Annotated Libraries Using Quantitative High-Throughput Screening (AID 1296008); further: nearly all actives have a fitted effect of over 60% in size
Details in all cases: Five cell lines viability, CellTiter-Glo ATP luminescence, 48-72 h; max response: hits give low values
On the technique in general: ATP-based viability assays read luminescence as a measure of living cells.

One test relates to HaCat. The method, boiled down: (§1)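 Compounds were pin-transferred onto cells and incubated 48 or 72 hr at 37 degree Celsius, 95% humidity. CellTiter-Glo was added, plates sat 10 min at room temperature, then ATP-coupled luminescence was imaged as the viability read-out.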
The test system of a further test is KB-3-1. Put shortly:
as §1

The test system of another test is NIH3T3. The method, boiled down:
as §1
On the % scale 0 is the no-effect control and ±100 the full control effect; potency means the concentration at half of the fitted maximal effect.

`CC(=O)OC1C[C@]2(C)C(O)CC(C)=C[C@H](OC(=O)c3ccc(O)cc3)C2[C@]1(O)C(C)C` (some centres undefined): the values for the max response with HaCat, in the test with KB-3-1 and with NIH3T3 were -0.241%, 4.36% and 3.62%, respectively.

Regarding `CC1=C2C3OC(=O)C(C)C3(O)CCC2(C)CCC1O` (centres undefined), the values for the max response in the test on HaCat, in the test on KB-3-1 and with NIH3T3 were -12.8%, 5.71% and -16.2%, respectively.

Turning to `N#C[C@@H]1CCCN1C(=O)CNC12CC3CC(CC(O)(C3)C1)C2`, the values for the max response in the test on HaCat and in the test on NIH3T3 were -2.22% and -1.17%, respectively. Besides, the outcome with KB-3-1 was inactive.

For the compound `CC1(C)CC[C@@]2(C(=O)O[C@@H]3O[C@H](CO)[C@@H](O)[C@H](O)[C@H]3O)C(C1)C1=CCC3[C@@]4(C)CC[C@@H](O[C@@H]5O[C@H](C(=O)O)[C@@H](O[C@@H]6OC[C@@H](O)[C@H](O)[C@H]6O)[C@H](O[C@@H]6OC[C@](O)(CO)[C@H]6O)[C@H]5O)C(C)(C)C4CC[C@@]3(C)[C@]1(C)C[C@H]2O` (some centres undefined), the max response with HaCat is 4.43%; with NIH3T3, -2.09%. Also, in the test with KB-3-1, the result was inactive.

As to `CC(=O)O[C@H]1[C@H](O[C@H]2[C@@H]3C=CO[C@@H](O[C@@H]4O[C@H](CO)[C@@H](O)[C@H](O)[C@H]4O)[C@@H]3[C@@]3(CO)O[C@@H]23)O[C@@H](C)[C@H](OC(=O)/C=C/c2ccccc2)[C@H]1OC(=O)/C=C/c1ccccc1`, the max response in the test with HaCat is -13%; in the test on NIH3T3, 0.432%. Besides, in the test with KB-3-1, the call was inactive.

Turning to `COc1cc(O)cc(C)c1C(=O)O[C@H]1[C@@H](OC(C)=O)[C@H](n2ccc(=O)[nH]c2=O)O[C@@H]1CO`, the max response with HaCat is -17.4%; in the test with KB-3-1, 7.29%; in the test with NIH3T3, 0.716%.

`COc1cc2c(cc1OC)-c1[nH]nc(Nc3cccc(F)c3)c1C2`: the figures for the Potency in the test with HaCat, with KB-3-1 and in the test on NIH3T3 were 73.1 nM (active), 164 nM (active) and 731 nM (active), respectively.

On to `C=CC(C)(CC/C=C(\C)C(=O)OC)OC1OC(COC(=O)CC(C)(O)CC(=O)O)C(OC2OC(CO)C(O)C(O)C2O)C(O)C1O` (centres undefined), for which the max response in the test with HaCat is -0.66%; with NIH3T3 it was 2.15%. The compound was called inactive with KB-3-1.

Turning to `O=C(CCCCN1CCOCC1)Nc1ccc(-c2cccnc2)cc1`, the max response in the test with HaCat was -1.44%; in the test with KB-3-1, 3.7%; in the test with NIH3T3, 4.47%.

Consider `CC1CC[C@]2(C(=O)O)CC[C@]3(C(=O)O)C(=CCC4[C@@]5(C)CC[C@H](O[C@@H]6O[C@H](CO)[C@@H](O)[C@H](O)[C@H]6O)C(C)(C)C5CC[C@]43C)C2C1C` (some centres undefined), for which the values for the max response in the test on HaCat, in the test on KB-3-1 and in the test on NIH3T3 were 4.65%, 6.73% and 2.56%, respectively.

Regarding `CC1NC(=O)CCCNC(=O)C(Cc2c[nH]c3ccccc23)NC(=O)C(C)NC(=O)C(C(C)C)NC(=O)C(C(C)c2ccccc2)NC(=O)C(C(C)C)NC1=O` (stereo not drawn) (cyclo([GABA]AV[ξPhe(βξ-Me)]VAW); configuration not given here), the values for the max response in the test on HaCat, in the test with KB-3-1 and in the test with NIH3T3 were -0.27%, -4.62% and -4.21%, respectively.

In the case of `CC1(C)CC2C(C1)C(C)(O)C13CC1(COC3=O)C2O` (centres undefined), the values for the max response with HaCat, in the test on KB-3-1 and in the test with NIH3T3 were -11.6%, -11% and -6.54%, respectively.

Take `C=CC[C@]12C[C@@H](OC)C(=O)C(OC)=C1O[C@@H](c1cc(OC)c3c(c1)OCO3)[C@@H]2C`: the figures for the max response in the test on HaCat, in the test on KB-3-1 and in the test with NIH3T3 were -13.8%, -1.19% and -4.29%, respectively.

As to `COC(=O)[C@@H](O)[C@H]1[C@@]2(C)CC3(O)[C@@H](C(=O)[C@H]2O)[C@]24O[C@]25CC(=O)O[C@@H](c2ccoc2)[C@]5(C)CCC4[C@]13C` (some centres undefined), the max response with HaCat was 4.1%; with KB-3-1 it was 7.49%; with NIH3T3 it was -5.38%.

As for `CC1(C)CC[C@]2(C(=O)O[C@@H]3O[C@H](CO)[C@@H](O)[C@H](O)[C@H]3O)CC[C@]3(C)C(=CCC4[C@@]5(C)C[C@@H](O)[C@H](O)[C@](C)(C(=O)O)C5CC[C@]43C)C2C1O` (some centres undefined), the max response was 1.77% with HaCat, -4.21% with KB-3-1 and -9.14% in the test with NIH3T3.

`C=C1C(OC(=O)/C(C)=C\C)[C@@]23CCC4[C@@](C)(CCC[C@@]4(C)C(=O)O)C2CC[C@H]1C3OC(C)=O` (some centres undefined): the max response with HaCat was 4.6%; in the test on KB-3-1, 5.82%; in the test with NIH3T3, 1.34%.

As for `COc1cc(/C=C/CO)cc(OC)c1O[C@@H]1O[C@H](CO[C@@H]2O[C@H](CO)[C@@H](O)[C@H](O)[C@H]2O)[C@@H](O)[C@H](O)[C@H]1O`, the max response in the test on HaCat is 4.69%; in the test with KB-3-1 it was 9.56%; in the test with NIH3T3, -3.2%.

As for `CCC(O)C(C)C1CCC(C(C)C(=O)O)O1` (centres undefined), the max response with HaCat was 3.27%; in the test with NIH3T3 it was 2.92%. In addition, in the test on KB-3-1, the call was inactive.
